# Where a chain is given by its changes, count along the chain named.
# What was measured:
# Test in all cases: protein-binding microarray (PBM); PBM: ~300 nM protein, 6 mM HEPES pH 7.8, 80 mM KCl, 0.5 mM EDTA, 0.5 mM EGTA, 6% glycerol, 35 ng/ul poly-dIdC, 1% milk, 1 h, room temperature; Ap Aiptasia and Nv Nematostella (sea anemones) / Co Capsaspora / Aq Amphimedon (sponge) / Dm Drosophila / Hu human; RHD is the Rel homology domain; high values mean tight binding
# Conditions in all cases: dsDNA, one strand shown
# GST-Ap-NF-kB RHD = molecular target: T1, GST-Ap-NF-kB RHD (Exaiptasia pallida (Aiptasia), UniProt A0A913YAJ5 2-422)
# T1 sequence: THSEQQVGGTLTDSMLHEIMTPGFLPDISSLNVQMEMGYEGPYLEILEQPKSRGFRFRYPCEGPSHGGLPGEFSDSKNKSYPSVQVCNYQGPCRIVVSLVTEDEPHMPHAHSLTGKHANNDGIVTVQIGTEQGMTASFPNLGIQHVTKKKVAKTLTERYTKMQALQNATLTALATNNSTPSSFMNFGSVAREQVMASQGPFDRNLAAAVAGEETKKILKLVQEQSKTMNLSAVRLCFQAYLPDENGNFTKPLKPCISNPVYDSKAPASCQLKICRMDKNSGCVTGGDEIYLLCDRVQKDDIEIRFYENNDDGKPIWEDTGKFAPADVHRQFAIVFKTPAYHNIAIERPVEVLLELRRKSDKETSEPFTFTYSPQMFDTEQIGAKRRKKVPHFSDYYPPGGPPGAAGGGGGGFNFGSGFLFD
# [1] = molecular target: T2, GST-Nv-NF-kB (Cys allele) (Nematostella vectensis, UniProt E5G601 2-411)
# T2 sequence: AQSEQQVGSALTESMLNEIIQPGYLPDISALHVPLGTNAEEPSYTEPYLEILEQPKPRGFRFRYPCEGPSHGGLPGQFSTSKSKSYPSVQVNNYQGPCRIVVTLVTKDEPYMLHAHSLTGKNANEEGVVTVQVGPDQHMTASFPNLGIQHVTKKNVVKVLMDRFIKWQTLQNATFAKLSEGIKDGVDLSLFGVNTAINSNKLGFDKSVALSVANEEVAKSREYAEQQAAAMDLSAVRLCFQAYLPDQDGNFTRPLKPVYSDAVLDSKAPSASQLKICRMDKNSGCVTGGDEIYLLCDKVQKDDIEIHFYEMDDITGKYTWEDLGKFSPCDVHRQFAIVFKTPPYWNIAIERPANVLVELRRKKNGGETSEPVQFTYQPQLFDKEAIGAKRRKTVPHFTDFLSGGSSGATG
# [2] = molecular target: T3, GST-Nv-NF-kB (Ser allele) (Nematostella vectensis, UniProt A7UNT2 2-411)
# T3 sequence: T2 sequence with Q21R, C66S, S207N, E215Q, V217A, E225K, A268E, D399E
# GST-Co-NF-kB = molecular target: T4, GST-Co-NF-kB (Capsaspora owczarzaki, UniProt F1ARL5 200-546)
# T4 sequence: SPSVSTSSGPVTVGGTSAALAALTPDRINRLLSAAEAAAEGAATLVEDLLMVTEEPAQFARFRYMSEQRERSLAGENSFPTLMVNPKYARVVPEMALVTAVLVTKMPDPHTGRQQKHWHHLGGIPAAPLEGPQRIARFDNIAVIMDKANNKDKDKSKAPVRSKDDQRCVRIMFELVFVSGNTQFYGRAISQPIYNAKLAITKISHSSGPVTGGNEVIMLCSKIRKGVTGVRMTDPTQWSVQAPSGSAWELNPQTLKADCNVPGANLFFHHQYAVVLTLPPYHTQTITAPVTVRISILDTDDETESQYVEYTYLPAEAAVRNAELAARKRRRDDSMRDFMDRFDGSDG
# GST-Dm-Relish = molecular target: T5, GST-Dm-Relish (Drosophila melanogaster, UniProt Q94527 99-473)
# T5 sequence: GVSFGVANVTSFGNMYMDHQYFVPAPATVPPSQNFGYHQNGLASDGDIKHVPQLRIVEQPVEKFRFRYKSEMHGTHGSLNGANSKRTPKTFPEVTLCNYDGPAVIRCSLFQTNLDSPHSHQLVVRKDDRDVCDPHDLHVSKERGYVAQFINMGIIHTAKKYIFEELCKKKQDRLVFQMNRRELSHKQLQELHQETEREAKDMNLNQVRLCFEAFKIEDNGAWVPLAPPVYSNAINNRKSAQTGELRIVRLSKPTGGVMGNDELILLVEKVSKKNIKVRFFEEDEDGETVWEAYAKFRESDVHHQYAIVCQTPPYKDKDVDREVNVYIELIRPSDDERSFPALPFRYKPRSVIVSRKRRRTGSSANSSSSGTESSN
# GST-Aq-NF-kB = molecular target: T6, GST-Aq-NF-kB (Amphimedon queenslandica, UniProt A9Y5G7 2-389)
# T6 sequence: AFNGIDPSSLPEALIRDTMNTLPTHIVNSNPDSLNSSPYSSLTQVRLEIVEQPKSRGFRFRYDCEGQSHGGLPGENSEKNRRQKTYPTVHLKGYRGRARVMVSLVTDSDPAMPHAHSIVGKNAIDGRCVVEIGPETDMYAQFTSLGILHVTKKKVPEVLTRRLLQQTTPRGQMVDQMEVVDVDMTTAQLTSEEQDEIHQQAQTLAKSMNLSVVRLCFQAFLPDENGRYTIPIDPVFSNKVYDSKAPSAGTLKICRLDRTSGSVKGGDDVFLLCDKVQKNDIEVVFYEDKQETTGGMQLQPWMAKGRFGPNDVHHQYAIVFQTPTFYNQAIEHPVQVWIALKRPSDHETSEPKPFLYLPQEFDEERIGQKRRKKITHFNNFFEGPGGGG
# GST-Hu-p50 = GST-Hu-p50 (Homo sapiens, UniProt P19838 7-356)
# GST-Hu-p50, sequence (P19838 7-356): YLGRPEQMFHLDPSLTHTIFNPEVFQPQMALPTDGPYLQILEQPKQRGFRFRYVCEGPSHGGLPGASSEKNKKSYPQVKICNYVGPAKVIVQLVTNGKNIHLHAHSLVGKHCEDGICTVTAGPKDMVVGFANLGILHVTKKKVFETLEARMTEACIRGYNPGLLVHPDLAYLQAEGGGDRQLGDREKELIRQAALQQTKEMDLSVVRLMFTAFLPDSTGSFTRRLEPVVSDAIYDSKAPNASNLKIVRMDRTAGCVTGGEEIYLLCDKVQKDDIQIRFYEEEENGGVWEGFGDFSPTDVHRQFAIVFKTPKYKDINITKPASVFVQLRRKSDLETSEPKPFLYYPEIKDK
Sequence,binding signal (GST-Ap-NF-kB RHD),binding signal [1],binding signal [2],binding signal (GST-Co-NF-kB),binding signal (GST-Dm-Relish),binding signal (GST-Aq-NF-kB),binding signal (GST-Hu-p50)
CCGATTAACATCAGGGGATTTAATGATGTTAATCGGGTCTTGATTCGCTTGACGCTGCTG,7.05 z-score,8.23 z-score,9.99 z-score,3.58 z-score,7.98 z-score,6 z-score,6.98 z-score
CCGATTAACATCAAATTCCCCCTTGATGTTAATCGGGTCTTGATTCGCTTGACGCTGCTG,9.34 z-score,10.3 z-score,11 z-score,8.93 z-score,8.62 z-score,8.5 z-score,8.06 z-score
CCGATTAACATCAGGGGATTAACTGATGTTAATCGGGTCTTGATTCGCTTGACGCTGCTG,5.48 z-score,6.31 z-score,7.11 z-score,2.99 z-score,8.54 z-score,5.82 z-score,4.93 z-score
CCGATTAACATCAGGGGAATACATGATGTTAATCGGGTCTTGATTCGCTTGACGCTGCTG,6.98 z-score,8.02 z-score,7.97 z-score,6.18 z-score,6.02 z-score,5.87 z-score,5.42 z-score
CCGATTAACATCACAAATTCCCCTGATGTTAATCGGGTCTTGATTCGCTTGACGCTGCTG,9.44 z-score,10.9 z-score,12.6 z-score,8.68 z-score,8.67 z-score,8.11 z-score,7.34 z-score
CCGATTAACATCAGGGAATAACCTGATGTTAATCGGGTCTTGATTCGCTTGACGCTGCTG,4.4 z-score,6.79 z-score,6.75 z-score,2.13 z-score,8.23 z-score,7.2 z-score,5.21 z-score
CCGATTAACATCAAAAATACCCATGATGTTAATCGGGTCTTGATTCGCTTGACGCTGCTG,4.63 z-score,6.47 z-score,6.31 z-score,2.49 z-score,5.48 z-score,5.67 z-score,5.58 z-score
CCGATTAACATCAAAGAATCCCCTGATGTTAATCGGGTCTTGATTCGCTTGACGCTGCTG,8.71 z-score,9.68 z-score,11.8 z-score,4.06 z-score,9.1 z-score,6.89 z-score,7.06 z-score
CCGATTAACATCAGGGAATTTCATGATGTTAATCGGGTCTTGATTCGCTTGACGCTGCTG,5 z-score,7.17 z-score,7.08 z-score,3.61 z-score,4.49 z-score,5.84 z-score,5.25 z-score
CCGATTAACATCAGGGCATCCCCTGATGTTAATCGGGTCTTGATTCGCTTGACGCTGCTG,7.7 z-score,8.03 z-score,5.95 z-score,2.46 z-score,9.13 z-score,8.18 z-score,5.52 z-score
CCGATTAACATCAAGACTTCCCCTGATGTTAATCGGGTCTTGATTCGCTTGACGCTGCTG,6.45 z-score,7.56 z-score,7.93 z-score,5.12 z-score,7.71 z-score,6.38 z-score,5.95 z-score
CCGATTAACATCAGGGGAAACACTGATGTTAATCGGGTCTTGATTCGCTTGACGCTGCTG,6.4 z-score,8.15 z-score,9.65 z-score,7.63 z-score,9.02 z-score,7 z-score,6.08 z-score
CCGATTAACATCAAAACCCCCCGTGATGTTAATCGGGTCTTGATTCGCTTGACGCTGCTG,8.43 z-score,6.29 z-score,7.17 z-score,5.04 z-score,10.2 z-score,7.07 z-score,6.96 z-score

# From article PMC5700166
